Bioassay records from PubChem BioAssay.
A selection: hits, their analogues and other compounds. The true share with any hit is near 2.5%.
Cruzain Triton = inhibitors of Trypanosoma cruzi cruzain with detergent; P25779; purified cruzain, Z-FR-AMC fluorescence, 0.01% Triton; Potency, µM, without a hit: max response, negative = inhibition, hits mostly inhibitors; 0.43% of 200,000 active;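 also: plate controls were neutral wells for no effect and buffer without enzyme for full effect; nearly all actives have a fitted effect of over 40% in size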
Target sequence (P25779 123-467 limits assumed): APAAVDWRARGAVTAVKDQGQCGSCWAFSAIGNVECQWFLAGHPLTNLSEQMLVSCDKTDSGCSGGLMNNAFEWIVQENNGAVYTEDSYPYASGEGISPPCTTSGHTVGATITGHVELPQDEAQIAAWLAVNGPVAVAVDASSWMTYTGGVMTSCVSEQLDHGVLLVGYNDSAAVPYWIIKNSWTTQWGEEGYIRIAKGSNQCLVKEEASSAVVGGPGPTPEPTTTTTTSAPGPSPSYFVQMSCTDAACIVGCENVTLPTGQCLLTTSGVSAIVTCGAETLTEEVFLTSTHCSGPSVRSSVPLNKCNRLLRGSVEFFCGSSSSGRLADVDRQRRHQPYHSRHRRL
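In this qHTS format, compounds are incubated with 1.5 nM cruzain for 15 min at room temperature before 2 uM Z-FR-AMC is added. Release of AMC is followed at 360/450 nm, and progress is taken as the 60 s fluorescence difference.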
Cruzain inh noDet = cruzain (T. cruzi) inhibition without detergent; AID 1476; P25779; 2.3% of 200,000 active; Potency, µM, for the others: max response, negative = inhibition, actives largely listed as inhibitors; purified cruzain, Z-FR-AMC fluorescence, no detergent;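 also: plate controls were enzyme without inhibitor for no effect and buffer without enzyme for full effect; nearly all actives have a fitted effect of over 40% in size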
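Detergent-free condition (0.00005% Triton X-100) in acetate buffer pH 5.5 with DTT. 1.5 nM enzyme and compound were pre-mixed 15 min, then 2 uM Z-FR-AMC substrate added; reaction progress from fluorescence change between first and third reads (60 s).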
* marks the source's active call; other numbers are inactive results; ? = inconclusive. Calls follow the shape of the dose curve; as a rule, active = well fitted curve in the direction sought with a large enough effect; inconclusive = small, poorly fitted or top-dose-only effect, or another doubt; inactive = no such curve, though single readings can be large; an effect the other way counts as inactive or inconclusive. Potency is read from the fitted curve at half-maximal effect.

SMILES | Cruzain Triton | Cruzain inh noDet
CCOC(=O)Cc1csc(N/N=C\c2cccc(Br)c2)n1 | -22.8% | 31.6µM*
O=C(Nc1cc(Cl)cc(Cl)c1)c1cc(S(=O)(=O)N2CCC3(CC2)OCCO3)ccc1F | 1.4% | ?
O=S(=O)(c1ccc2nc(-c3ccco3)c(-c3ccco3)nc2c1)N1CCOCC1 | 22.4µM* | 0.9%
CCc1ccccc1NC(=O)CSc1nnc([C@@H](N)Cc2ccccc2)o1 | 10µM* | 10µM*
CCOC(=O)c1c(C)[nH]c(C(=O)CSc2ccccc2)c1C | 0.5% | ?
CCOc1ccc2nc(SCC(=O)N3c4ccccc4Sc4ccccc43)sc2c1 | 0.6% | ?
O=C(COc1ccc(F)cc1)NCC(c1ccc(Cl)cc1)N1CCCCC1 (stereo unspecified) | 5.0% | -2.4%
O=C1CC(N2CCN(c3ccccc3Cl)CC2)C(=O)N1c1ccccc1 (stereo unspecified) | 0.5% | 10.4%
Cc1ccc(S(=O)(=O)c2nnn3c2nc(NCc2cccs2)c2sccc23)cc1C | -6.3% | ?
CCc1ccc(CNC(=O)C2CCCN(S(=O)(=O)c3ccc4c(ccn4C)c3)C2)cc1 (stereo unspecified) | -4.9% | ?
O=C(/C=C/c1ccc(F)cc1)Nc1nc2ccccc2[nH]1 | -2.1% | 10µM*
Cn1c(=O)nc2n(Cc3ccccc3)c3ccccc3cc-2c1=O | ? | -9.5%
COc1ccccc1C(=O)NCCc1nc2ccccc2[nH]1 | 15.8µM* | 5.01µM*
Cc1ccc(CN(C(=O)c2ccccc2F)c2ccccn2)o1 | -7.8% | 5.4%
C[C@@H](O)C#C[Si](C)(C)c1ccccc1 | 1.8% | 2.6%
O=C(COc1ccccc1)Nc1nc2ccccc2[nH]1 | -3.9% | -14.2%
Cc1ccc(N(CC(O)Cn2c3ccccc3c3ccccc32)S(=O)(=O)c2ccc(F)cc2)cc1 (stereo unspecified) | 11.4% | 8.2%
CCCn1c2ccc(C)cc2c2nnc(SCCN3CCCCC3)nc21 | 14.1µM* | ?
CCOC(=O)c1c(C)oc2nc(C)nc(NCCc3ccc(OCC)cc3)c12 | -2.1% | -14.4%
CC[C@@H]1C(c2cccc(C)c2)=NN(c2ccc(Br)cc2)[C@H]1C(=O)N1CCOC1=O | 0.0% | ?
Cc1c(Cl)cccc1N/C(SCC(=O)N1CCCCCC1)=C(/C#N)c1nc2ccccc2s1 | -5.5% | 10µM*
COc1ccc(OC)c(CNC(=O)c2ccc3c(c2)c(C)c(C)n3C)c1 | -1.8% | ?
CCc1ccc(CN(Cc2ccco2)c2cnc(S(C)(=O)=O)nc2C(=O)Nc2ccccc2Cl)cc1 | -1.4% | -25.3%
CCn1c2ccccc2c2cc(/C=N/NC(=O)c3ccccc3)ccc21 | ? | 31.6µM*
CC(=O)Nc1ccc(-c2cc(-c3ccc(NC(C)=O)cc3)nc(-c3ccc(NC(C)=O)cc3)n2)cc1 | ? | 31.6µM*
SMILES | Cruzain Triton | Cruzain inh noDet
CC(=O)C1=C(c2ccc(Cl)c(Cl)c2)N(C(C)=O)n2cnnc2S1 | ? | -27.2%
COc1cc(O)ccc1-c1nc2ccc(Br)cn2c1Nc1ccccc1C | -9.3% | 12.2%
Cc1onc(-c2ccccc2)c1C(=O)NC(=S)Nc1sc2c(c1C#N)CCC(C)C2 (stereo unspecified) | -6.4% | 7.94µM*
CCCOc1ccc(C(=O)NCC2OCCc3ccccc32)cc1 (stereo unspecified) | -3.6% | -4.5%
Cc1cccc(-c2nc3c4ccccc4nc(NCc4ccccc4Cl)n3n2)c1 | -1.8% | 11.7%
CN(C)c1ccc(C(=O)NCc2ccc3c(c2)CCN3C(=O)c2ccccc2)cc1 | -4.1% | 7.1%
NCCn1c(=O)c(CCc2ccccc2)nc2cncnc21 | 1.9% | -13.6%
N#C/C(=C\c1cn(Cc2cccc(F)c2)c2ccccc12)C(=O)NCc1ccco1 | -5.8% | -4.9%
CCOc1ccc(C(=O)Nc2ccc(-n3nncc3-c3ccccc3)cc2)cc1OCC | -5.4% | 16.4%
COP(=O)(OC)c1nc(-c2cccc3ccccc23)oc1N1CCOCC1 | -17.0% | 14.5%
C[C@H](N)c1nnc(SCC(=O)N(C)C)o1 | 1.0% | 2.2%
O=C1CC(c2ccccc2)Cc2[nH]c(=O)c(-c3nc(-c4ccc(F)cc4)cs3)cc21 (stereo unspecified) | 4.9% | 5.2%
CC(=O)c1cccc(NC(=O)c2nc(-c3ccccc3)n(-c3ccccc3C)n2)c1 | -5.9% | 7.94µM*
CCn1nnc(NC(=O)c2cccc(-c3cc4ccccc4oc3=O)c2)n1 | -2.2% | 0.5%
Cc1ccc(N(CC(=O)NCCc2ccccc2C)S(=O)(=O)N(C)C)cc1 | -1.7% | -1.6%
O=C(NCCO)c1ccc(Cl)c(Cl)c1 | 3.0% | -2.8%
CCOC(=O)C1=C(O)C(=O)N(c2ccc(S(N)(=O)=O)cc2)C1c1ccc(OC)cc1 (stereo unspecified) | 1.0% | -0.7%
COc1ccc(-c2nc(C(=O)Nc3cccc(C(C)=O)c3)nn2-c2ccc(Cl)cc2)cc1 | -3.5% | -19.9%
CCCC(=O)N(c1ccc2oc(-c3ccccc3)c(C(=O)OCC)c2c1)S(=O)(=O)c1ccc(C)cc1 | 0.3% | 20.1%
CCc1ccc(NC(=O)c2sc3nc(C)c(Cl)c(C)c3c2NC(=O)c2ccccc2)cc1 | 1.4% | -4.4%
COc1ccc2c(c1)-c1nc(NC(=O)c3ccc(OC)c(Br)c3)sc1CC2 | -8.2% | 10µM*
COc1ccc(C2=NN(c3nc(-c4ccccc4)c(CC(=O)O)s3)C(c3ccco3)C2)cc1 (stereo unspecified) | 15.8µM* | 12.6µM*
CC(C)(C)c1ccc(S(=O)(=O)/C=C/C#N)cc1 | -2.0% | 8.3%
O=C1CN2CCN(CC2)CC(=O)Nc2ccc(cc2)S(=O)(=O)c2ccc(cc2)NC(=O)CN2CCN(CC2)CC(=O)Nc2ccc(cc2)S(=O)(=O)c2ccc(cc2)N1 | 3.16µM* | 3.16µM*
O=S(=O)(NCCc1ccccc1)c1ccc(N2CCCCS2(=O)=O)cc1 | -2.5% | -6.6%
SMILES | Cruzain Triton | Cruzain inh noDet
C=C(C)CSc1nnc([C@@H](N)Cc2c[nH]c3ccccc23)o1 | -5.4% | 2.3%
COc1cc(C(=O)NCC(c2ccc3c(c2)OCO3)N2CCN(C)CC2)cc(OC)c1OC (stereo unspecified) | 3.8% | 1.9%
O=C(O)c1cccc(CSc2nc(-c3ccc(Cl)cc3)cc(C(F)(F)F)n2)c1 | 28.2µM* | -28.4%
COc1ccc(-c2csc(N(CC3CCCO3)C(=O)c3ccc(C)cc3)n2)cc1 (stereo unspecified) | -3.9% | 20µM*
O=C(Cc1nc2ccccc2[nH]1)N/N=C/c1ccccc1 | -3.9% | 6.6%
Cc1ccc(C(=O)OCC(=O)c2c[nH]c3ccccc23)cc1 | -3.3% | ?
COc1ccc(NC(=O)Cn2cc(S(=O)(=O)N3CCN(c4ccccc4F)CC3)c3ccccc3c2=O)cc1Cl | -1.3% | 7.94µM*
CCCOc1ccc(-c2nonc2NC(=O)c2cc(OC)c(OC)c(OC)c2)cc1OCCC | -5.9% | ?
N#C/C(=C\c1ccc(N2CCCCC2)c([N+](=O)[O-])c1)c1nn(-c2ccccc2)c(N)c1C#N | -3.8% | 20µM*
Cc1ccc(-n2c(=O)[nH]c3cc(C(=O)NCCc4ccccc4)ccc3c2=O)cc1 | -1.3% | 15.8µM*
O=c1n(Cc2ccc(Cl)cc2)c2sc3c(c2c2ncnn12)CCCC3 | -13.3% | 25.1µM*
COc1ccc(Oc2coc3cc(OC(=O)c4cccs4)ccc3c2=O)cc1 | -0.6% | -26.8%
O=C(COc1cccc2ccccc12)Nc1nc2ccccc2[nH]1 | -13.3% | 25.1µM*
COCCCNc1ncnc2c1nnn2C | -3.4% | 3.2%
CC(=O)c1c(C)[nH]c(C(=O)COC(=O)CCSc2ccccc2)c1C | 15.8µM* | ?
COc1ccc(OC)c(NC(=O)CSc2nc3ccccc3cc2Cc2ccccc2)c1 | 2.1% | 20µM*
